The text below walks through data of paper PMC5540273 (PLoS ONE, 2017).

Each structure is given as a SMILES string.
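Further: KINOMEscan kinase panel screen.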

This assay concerns PKMYT1. The following applies: concentration: 1 μM, replicates: in singlicate; n = 1.
As for `CSc1ccc(-c2cc3ncnc(SCC(=O)O)c3s2)cc1`, the “%Inh” value stood at 10%.

Consider `CCc1nc(-c2cccc(C)c2)c(-c2ccnc(NCc3ccccc3)c2)s1`, for which the “%Inh” value worked out at 5%. On to `COCCNC(=O)c1ccc(-c2cc(C(=O)NC3CC3)cc(F)c2C)cc1` [GW868318], for which the “%Inh” value is recorded as 10%.

As for `COc1ccc(COc2cc(-n3cnc4ccccc43)sc2C(N)=O)cc1` [GSK1024304], the “%Inh” value is recorded as 0%.

With `COc1cc2ncn(-c3cc(OCc4sccc4Cl)c(C(N)=O)s3)c2cc1OC` [GSK448459], the “%Inh” value is reported as 0%. Regarding `O=C(NCCNc1ccnc(Nc2ccc(F)cc2)n1)c1cc2ccccc2s1` [GSK1379874], the “%Inh” value was found to be 0%. Take `Cc1cccc(-c2nc(Nc3ccc4ncsc4c3)c3ccccc3n2)n1` [GW867588]: the “%Inh” value is on record as 9%. On to `c1ccc(-c2n[nH]cc2-c2ccnc3ccccc23)nc1` [GW271431], for which the “%Inh” value is reported as 3%.

As to `O=C(NCCNc1ccnc(Nc2ccc(F)cc2)n1)Nc1ccccc1F` [GSK1379880], the “%Inh” value is listed as 9%. Turning to `Cc1nnc(-c2ccc3occ(-c4ccc(C(C)O)cc4)c3c2)o1` (stereo not drawn), the “%Inh” value is reported as 0%. Turning to `NS(=O)(=O)c1cccc(-c2ccc3nccc(-c4cccc(S(N)(=O)=O)c4)c3c2)c1` [GW867253], the “%Inh” value is listed as 3%. For `CCCCCc1nc2c(N)ncnc2n1CCCCC` [SKF-97255], the “%Inh” value is 0%.

For `Cl.Oc1cccc(Nc2ccnc3cc(-c4ccncc4)ccc23)c1` [GW494601], the “%Inh” value was 63%. The result for `Fc1ccc(-c2ncn(CCCN3CCOCC3)c2-c2cccnc2)cc1` [SB-211743] reads 0%; that for `Cc1ccc(C(=O)NCC(N)=O)cc1-n1c(C)cc(OCc2ccc(F)cc2F)c(Br)c1=O`, 22%; that for `NS(=O)(=O)CCc1cccc(Nc2nccc(-c3c(-c4cccc(NC(=O)c5c(F)cccc5F)c4)nn4ccccc34)n2)c1` [GSK336735], 0%. To `COC(=O)Nc1nc2cc(Oc3ccc(NC(=O)Nc4cc(F)ccc4F)cc3)ccc2[nH]1.Cl` [GW701424] belongs 0%; to `Cc1cn2c(=O)cc(N3CCOCC3)nc2n1Cc1cccc(Cl)c1Cl` [GSK2334006], 12%.

Take `N#Cc1c(N2CCOCC2)sc(-c2ccn[nH]2)c1-c1ccc(Cl)cc1`: the “%Inh” value amounted to 10%. Regarding `Cc1cccc(Cn2ccn3c(=O)cc(N4CCOCC4)nc23)c1` [GSK2297542], the “%Inh” value turned out to be 16%. To `COc1ccc(CNC(=O)NC2CCN(c3ccnc(Nc4ccc(OC)cc4)n3)C2)cc1` (stereo not drawn) [GSK1379727] belongs 2%; to `c1ccc(-c2cc(-c3c[nH]nc3-c3ccccn3)ccn2)cc1` [GW576604], 3%; to `COc1cc2c(cc1OCCN1CCN(C)CC1)ncc1c3ccc(C#N)cc3[nH]c21`, 0%. With `COc1ccc(Nc2nccc(N3CCC(NC(=O)Nc4cccc(C(C)=O)c4)C3)n2)cc1` (stereo not drawn) [GSK1379731], the “%Inh” value was 0%. With `Cc1ccc(NC(=O)c2ccnc(N3CCN(C)CC3)c2)cc1-c1ccc(C(=O)NCC2CC2)cc1` [GW775604], the “%Inh” value amounted to 9%.

For `Cc1c(Cn2c(C)nn3c(=O)cc(N4CCOC(C)C4)nc23)cccc1C(F)(F)F` (stereo not drawn) [GSK2344444], the “%Inh” value is reported as 0%. On to `O=C(NCCCN1CCOCC1)c1cccc(Nc2nccc(Nc3ccc(Oc4ccccc4)cc3)n2)c1` [GW663929], for which the “%Inh” value is 0%. To `Nc1nc(-c2ccc3c(N)n[nH]c3c2)cc(N2CCCC2)n1` [GSK2227430] belongs 0%.

Take `Nc1nccc(-c2c(-c3ccc(F)cc3)ncn2C2CCN(CC(F)(F)F)CC2)n1` [SB-236560]: the “%Inh” value came out at 20%. Take `COc1ccc(S(=O)(=O)NC2CCN(c3cc(C)nc(Nc4cccc(C#N)c4)n3)CC2)cc1.O=C(O)C(F)(F)F` [GSK1653539]: the “%Inh” value is recorded as 0%. Regarding `CN(C1=C(c2ccccc2)C(=O)NC1=O)c1ccccc1` [SB-334860], the “%Inh” value came out at 8%.

Consider `CN1c2ccc(CNc3ccc(F)cc3)cc2-c2c(cnn2C)S1(=O)=O`, for which the “%Inh” value is reported as 0%. On to `COc1cc(Nc2nccc(N3CCC(NC(=O)c4cccc(NC(C)=O)c4)C3)n2)cc(OC)c1OC` (stereo not drawn) [GSK1379754], for which the “%Inh” value amounted to 0%.
